# About 13,000 (27%) of roughly 48,000 compounds showed an effect of 50% or more. Some of the results follow.
# Test system: Wolbachia pipientis
# Test: Anti-Wolbachia Cell-Based Screen
# Format: functional
# Parameters: scale not given: in the data most compounds retested in dose-response had high values
# Conditions: 5 µM
row,Structure (SMILES),Percent Effect [%]
1,COCC(=O)N1CC[C@]2(O)CCN(Cc3ccsc3)C[C@@H]2C1,113.5
2,Cc1cn2c(n1)CCC(NC(=O)c1ccc(OCC3CC3)nc1)C2 (configuration not stated),-16.45
3,CC(C)c1cc(C(=O)N(c2ccc(F)cn2)C2CCOCC2)nn1C,-15.95
4,COCCN(Cc1cnn(C)c1)C(=O)C1COc2c(cccc2OC)C1 (configuration not stated),-6.746
5,CCc1cc(N[C@H]2CC[C@H](O)CC2)n2nc(C)c(C)c2n1,-14.47
6,CC(O)C(=O)N1CCN(c2ccccc2Cl)C(=O)C1 (configuration not stated),-6.675
7,CSc1ccccc1CN1C[C@H]2CC[C@@H]1CN(Cc1[nH]cnc1C)C2,-3.423
8,NCC(c1ccc(Cl)cc1)N1CCc2sccc2C1 (configuration not stated),85.2
9,Cc1ncc(-c2ccnc(N3CC[C@H](O)C3)n2)c(-c2cccnc2)n1,109
10,Cc1ccc(C(=O)N2CCc3ncnc(-c4cnn(C)c4)c3CC2)o1,96.64
11,O=C(O)C(F)(F)F.O=C(c1ccco1)N1C[C@H]2CCCN(Cc3cccs3)[C@H]2C1,-3.839
12,O=C(CSC1=NS(=O)(=O)c2cc(F)ccc2N1)Nc1ccc(Cl)cc1,115.7
13,Cc1ccccc1CN(C)C(=O)Cn1nc(-c2ccc(F)cc2)oc1=O,-30.13
14,CC(C(=O)N1CCN(CCOc2ccccc2)CC1)n1cc(Cl)cn1 (configuration not stated),9.787
15,Fc1ccc2c(c1)nc1n2[C@@H](CNCc2nccs2)COC1,-7.093
16,CCN(CC1CCCO1)S(=O)(=O)c1cc(NC(C)=O)ccc1C (configuration not stated),-4.974
17,CCN1CCN(c2ccc(F)cc2C(C)NCc2nc(C)no2)CC1 (configuration not stated),5.378
18,Cc1nc(NC(=O)CCN2C(=O)c3ccccc3NC2C(C)C)sc1C (configuration not stated),126.1
19,Fc1ccc(CN2CCCC2Cn2cncn2)c2ncccc12 (configuration not stated),11.89
20,COc1ccc(C(=O)N2CCO[C@H]3[C@@H](OCC4CC4)CC[C@@H]32)cc1F,-14.51
21,CC(C)NC(=O)N1CCC2(CC1)[C@@H]1CN(C(=O)N(C)C)C[C@@H]1C(=O)N2C,-31.71
22,CCn1cncc1CN(Cc1ccc(OC)cc1OC)CC1CCCO1.O=C(O)CC(O)(CC(=O)O)C(=O)O (configuration not stated),91.73
23,O=C(NCCC(O)c1ccoc1)Nc1cccs1 (configuration not stated),118.3
24,CC(C)Sc1ccc(C(C)NC(=O)Cn2cccnc2=O)cc1 (configuration not stated),-6.353
25,Cc1nn(C)cc1-c1cncn1CCN(C)C1CCCC1.Cl,82.1

row,Structure (SMILES),Percent Effect [%]
1,CCCNC(=O)CCc1ccnc2ccccc12,-4.736
2,CC(C(=O)N1CCCN(Cc2ccc(C#N)cc2)CC1)n1ccnc1 (configuration not stated),-13.4
3,COCC(=O)N1Cc2nccn2CC(COc2cccnc2)C1 (configuration not stated),115.8
4,Cc1cccc(SC2CCN(Cc3nc(CC4CC4)no3)CC2)c1,-16.83
5,COCCN(C)C(=O)c1cc2c(s1)CCN2C(=O)C1CC1,113.8
6,COCCN(Cc1cnn(C)c1)Cc1ccc(C)o1,2.974
7,CCN1CCn2c(-c3cccc(F)c3)cnc2C12CCN(C(C)=O)CC2.O=C(O)C(F)(F)F,112.1
8,O=C(Cc1ccsc1)N1CCCC(c2cc(C(F)F)n3ncnc3n2)C1 (configuration not stated),112.3
9,Cc1cccnc1CN1CCOC(Cc2cccc3ccccc23)C1 (configuration not stated),-2.143
10,COC[C@@]12CCO[C@@H]1CCN(C(=O)C1CCSCC1)C2,-9.781
11,O=C(c1c[nH]c(=O)[nH]c1=O)N1CCCC(c2cnccn2)C1 (configuration not stated),111.3
12,CCc1nc(CN2CCCN(C(=O)c3cnc[nH]3)CC2)cs1,-9.99
13,CC(C)C1CN(C(=O)c2ccc(N3CCCC3)nc2)CCS1 (configuration not stated),-8.119
14,CSc1ccc(NS(=O)(=O)c2cnn(C)c2)cn1,-3.394
15,O=C(O)C(F)(F)F.O=C([C@H]1C[C@H]2OCC[C@H]2N(C(=O)c2ccccn2)C1)N1CCCCO1,-2.538
16,COC(=O)CCNC(=O)c1nnn(-c2ccccc2)c1C(F)(F)F,-9.818
17,O=C(CN1C(=O)CCC1=O)NCc1nn(C2CCCC2)c2c1CCCC2,-9.274
18,Cc1ncsc1C(=O)NCc1cccnc1N(C)CCc1ccccn1,6.517
19,O=C(NCC1CCCO1)C1CCN(Cc2nc(C3CC3)no2)CC1 (configuration not stated),8.427
20,O=C(NCc1ccccn1)c1cnc(C2CCCN2)cn1 (configuration not stated),135
21,CC(=O)N1CC(C)CN(C(=O)c2cnccn2)c2ccccc21 (configuration not stated),97.68
22,CC(C)COCC(NC(=O)c1cc[nH]n1)c1ccco1 (configuration not stated),4.731
23,CN(C)C(=O)CN1CCC2(C1)CN(CC1CCOC1)C2.O=C(O)C(F)(F)F.O=C(O)C(F)(F)F (configuration not stated),-5.986
24,COCC(C)(CCO)NC(=O)Nc1c(F)cccc1Br (configuration not stated),1.184
25,Cc1nn2c(N3CCCC(C#N)C3)cc(-c3ccccc3)nc2c1C (configuration not stated),-8.58

row,Structure (SMILES),Percent Effect [%]
1,O=C(c1nccc2ccccc12)N1CCCCC1Cn1cccn1 (configuration not stated),116.9
2,O=c1c2sccc2ncn1Cc1cc(C2CC2)[nH]n1,88.09
3,CC(=O)N1CCC(CCNC(C)c2cc(F)cc(F)c2)CC1 (configuration not stated),-11.21
4,N#Cc1cccc(N2CCCC3(CN(C(=O)NC4CC4)CCO3)C2)c1 (configuration not stated),4.321
5,O=c1cc(N2CCNCC2)cnn1CCCn1cccn1,6.31
6,Cc1n[nH]c(SCCNC2CCN(c3nc4ccccc4s3)CC2)n1,-0.1074
7,Cc1cccc(C(=O)N2C[C@@H]3COC[C@@H](CC(=O)N4CCCC4)[C@@H]3C2)n1.O=C(O)C(F)(F)F,117.6
8,Cc1c2ncn(CC(=O)N(C)C)c(=O)c2nn1C,-2.054
9,COCCNC(=O)[C@@H]1C[C@H]2[C@H](CCN2c2cc(OC)ncn2)O1,102.9
10,COc1ccc2c(c1)C1(CCN(Cc3ccccn3)CC1)N(C)CC2.O=C(O)C(F)(F)F.O=C(O)C(F)(F)F,-3.791
11,CCc1nnc2n1CCN(C(=O)c1cc3cc(F)ccc3[nH]1)C2,1.688
12,CC(CCSc1ccccc1)N1CCN(C(=O)c2ccccc2O)CC1 (configuration not stated),4.975
13,CCN(CC)c1nc2sc(C(=O)NCC(=O)OC)cc2s1,-6.557
14,Cc1cc(C(=O)N2CCCC(n3cncn3)C2)on1 (configuration not stated),105.4
15,Cc1ccc(C(=O)N(Cc2cccnc2)C[C@@H]2CCC(=O)N2)s1,6.518
16,O=C(c1ccc2c(c1)COC2)N1CCN(CC2CC2)CC1,-6.158
17,O=C1CN(C(=O)CSC2CCCc3ccccc32)CCN1 (configuration not stated),-8.523
18,O=C(O)c1cccc(CC2CCN(c3cnccn3)CC2)c1,-21.8
19,CC(c1nc(C2CC2)no1)N1CCN(Cc2ccsc2)CC1 (configuration not stated),3.758
20,CC(C)n1cc2cc(NC(=O)Cn3cnnn3)ccc2n1,0.8884
21,CN(CCc1noc(C2CC2)n1)C(=O)CCc1cc2n(n1)CCCNC2,5.558
22,NC1CCN(C2CCN(c3ccc(-c4ccco4)cc3)CC2)CC1,-26.06
23,CNC(=O)C(NC(C)=O)c1ccc(F)c(F)c1 (configuration not stated),-14.34
24,Cc1nccc([C@H]2C[C@@H]3CCN(S(=O)(=O)N(C)C)C[C@H]3O2)n1,-8.198
25,CN1CC(=O)N(c2cccc(F)c2)CC12CCN(Cc1ccncc1)C2.O=C(O)C(F)(F)F.O=C(O)C(F)(F)F (configuration not stated),-24.86

row,Structure (SMILES),Percent Effect [%]
1,CC(O)CN1CCN(C(=O)c2ccc(N(C)C)nc2)CC1 (configuration not stated),3.143
2,COc1ccc2nc(C[C@@H]3C[C@@H](C(C)C)[C@H](CN)C=C3C)[nH]c2n1,16.51
3,COc1ccc(N(c2ccc(OC)cc2)c2ccc(C(=O)O)s2)cc1,99.84
4,O=C(O)C(F)(F)F.c1csc(CN2Cc3nccn3CC(Cn3cncn3)C2)c1 (configuration not stated),90.09
5,O=S(=O)(C1CC1)N1CCOC2(CCCN(c3ccccc3)C2)C1 (configuration not stated),-6.387
6,CC(=O)N1Cc2nccn2CC(CNC(=O)c2cnccn2)C1 (configuration not stated),-28.44
7,COC(=O)CN(Cc1ccccc1C)C(=O)C1CCC1,9.342
8,COc1ccc(OC)c(C2CCN(C(=O)[C@H]3CC[C@@H](O)CC3)C2)c1 (some centres not stated),4.796
9,CCCS(=O)(=O)N1Cc2c(ncn2Cc2ccccc2)C[C@H]1C(=O)OC,-4.606
10,COc1ncc(-c2ccc(O)cc2)c(OC)n1,83.6
11,O=S1(=O)COCCN1Cc1ccc(F)c(F)c1,115.2
12,CC(C)n1cnnc1CN(C)Cc1ccc(CO)o1,-7.369
13,CS(=O)(=O)N1CCN2C(=O)N(C3CCOCC3)C[C@H]2C1,-10.83
14,CC(c1ccccn1)N(C)C(=O)CN1CCN(c2ccccn2)CC1 (configuration not stated),-2.14
15,COC[C@]12COC[C@H]1CN(C(=O)c1ccc(F)cc1C)C2,-9.416
16,CN(C)C(=O)N1CCCn2nc(CNC(=O)CCc3ccsc3)cc2C1,-5.491
17,CCN(C(=O)CS(=O)(=O)Cc1cc(Cl)c2c(c1)OCCCO2)C1CC1,3.578
18,O=C1COc2c(cccc2C(=O)N2CCCC2Cn2cccn2)N1 (configuration not stated),-10.2
19,CC(NC(=O)c1ccoc1)C(=O)N(C)Cc1ccc(O)cc1 (configuration not stated),-3.093
20,CN(C)CCN1CCN(C)c2nc(-c3ccccc3)ncc2C1=O,101.9
21,Cc1cn(-c2ccccc2)nc1NS(=O)(=O)c1cccc(C(=O)O)c1,12.37
22,c1ccc2c(Cc3nnc([C@H]4CCN(C5CCCCC5)C4)o3)c[nH]c2c1,3.447

# Reference: ChEMBL document CHEMBL3988442, “University of Dundee, Small-Polar-MMV Screening Library” (2021)
